Compounds without any hit were thinned out: in the full panel of roughly 83,000, 20% have a hit.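 Single-concentration screen, 48 h exposure, 96-well plates. Endpoint: percent growth. Below 10 = active.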 Calls of active or inactive are those of the source.

The test has as its system HL-60(TB) leukemia. The test is described as follows: NCI-60 one-dose screen, 48 h (100 = growth as untreated, 0 = no growth, -100 = all killed). Particulars: 10 µM unless noted.
For the compound `Cc1cc(N2CCN(CC(=O)Nc3ccc4c(ccn4Cc4ccccc4)c3)CC2)nc(N2CCCCCC2)n1`, the growth was 12.1% (inactive).
The same measure for `Cc1cc(O)c(=O)cc2c1C[C@H]1CC(C)(C)/C=C/C[C@]3(C)Oc4cc(=O)c(O)cc(C)c4C[C@H]3C[C@H](O)[C@@]1(C)O2`: -19.8% (active); for `CC/C=C\C/C=C\C[C@H](O)C/C=C1/C(=O)C=C[C@H]1C/C=C\CCC(=O)OC`: 1.46% [8.25 µM] (active); for `CCO/C=N/C1=C(C#N)C(c2ccc(OC)cc2)c2c(c3ccccc3n(C)c2=O)O1` (stereo not given): 102% (inactive).
The same measure for `Cc1csc(Nc2nc(-c3ccc(Cl)cc3)nc(C(Cl)(Cl)Cl)n2)n1`: 69.3% (inactive); for `CCN1CCN(C(=O)[C@]23CCC(C)(C)C[C@@H]2C2=CC[C@@H]4[C@@]5(C)C/C(=C/c6ccncc6)C(=O)C(C)(C)[C@@H]5CC[C@@]4(C)[C@]2(C)CC3)CC1`: -33.8% (active).
Take `CCCCCCCCCCCCS(=O)CC(C)O` (stereo not given): the growth was 99% (inactive).
For the compound `O=c1oc2c(cc1-c1ccccc1)c(=O)[nH]c1ccccc12`, the growth was 98.1% (inactive).
The figure for `O=C1/C=C/[C@@H](O)[C@@H]2C[C@@H](O)C[C@H]2/C=C/CCC[C@H](CCc2ccccc2)O1` is 3.95% (active); for `CCN1C(=O)c2ccc3c4c(ccc(c24)C1=O)C(=O)N(CCCNCc1ccccc1OC)C3=O` it is -52.6% (active); for `CCN(CC)c1ccc2c(c1)OS(=O)(=O)N=C2` it is 101% (inactive).
For the compound `COc1ccc(Nc2ncnc3ccc(-c4cncc(NS(C)(=O)=O)c4)cc23)cc1Cl`, the growth was 3.01% (active).
The figure for `Cc1cc2oc(/C=C/c3ccccc3)cc(=O)c2c(C)c1Cl` is 80.8% (inactive).
As for `COc1cc(NC(=O)C2=C(C)NC(C)=C(C(=O)Nc3cc(OC)c(Cl)cc3OC)C2c2cccc([N+](=O)[O-])c2)c(OC)cc1Cl`, the growth is 15.5% (inactive).
The same measure for `CCC(O)CC(CC)CO` (stereo not given): 94.2% (inactive).
The figure for `CCCCNC1(C#N)CCN(Cc2ccccc2)CC1` is 153% (inactive); for `Cc1ccccc1C1CC(=O)c2ccccc2C1C` (stereo not given) it is 98.6% (inactive); for `CC(=O)N[C@@H](CCC(N)=O)C(=O)O` it is 107% (inactive).
Consider `COc1ccccc1-n1c(-c2sc(NC(C)=O)nc2C)n[nH]c1=S`, for which the growth is 101% (inactive).
Consider `CC[C@H](C)[C@H](NC(=O)[C@@H](N)CCC(N)=O)C(=O)N[C@@H](Cc1ccc(O)cc1)C(=O)N[C@@H](CCCCN)C(=O)N[C@@H](CCCCN)C(=O)N[C@@H](Cc1ccc(O)cc1)C(=O)N[C@@H](CCCNC(=N)N)C(=O)N[C@H](C(=O)N[C@@H](Cc1c[nH]c2ccccc12)C(=O)N[C@@H](Cc1ccc(O)cc1)C(=O)N[C@@H](CCCNC(=N)N)C(=O)N[C@@H](CCCCN)C(=O)N[C@@H](C)C(=O)N[C@@H](Cc1c[nH]c2ccccc12)C(=O)N[C@@H](CCCCN)C(=O)N[C@H](C(=O)N[C@@H](CC(C)C)C(=O)NCC(=O)N[C@@H](CCCCN)C(=O)N[C@H](C(N)=O)C(C)C)C(C)C)[C@@H](C)O`, for which the growth is 13.9% (inactive).
The same measure for `COc1ccc(/C=C/C(=O)c2ccc([N+](=O)[O-])cc2)cc1`: 82% (inactive); for `COc1cc(/C=C/C(=O)N2CCN(C(=O)/C=C/c3ccccc3)CC2)cc(OC)c1OC`: 101% (inactive); for `CO[C@H]1CC[C@@]2(C)C(=CC[C@H]3[C@@H]4C[C@H](O)C[C@@]4(C)CC[C@@H]32)C1`: 22.6% (inactive).
The figure for `COc1ccc(/C=C/C(=O)c2ccc(-n3cc(CN4CCN(c5cc6c(cc5F)c(=O)c(C(=O)O)cn6C5CC5)CC4)nn3)cc2)cc1` is 85.9% (inactive); for `O=C(O)CCC(=O)c1ccc(C2CCCCCC2)cc1` it is 107% (inactive); for `CCCCCCCC/C=C/CCCCCCCC1=NC(C)(C)CN1c1ccccc1` it is 70% (inactive).
Consider `NC1C(N)C(N)C1N` (stereo not given), for which the growth was 93.8% (inactive).
For `COc1ccc(/C=C2\SC(=S)N(CCCN3CCOCC3)C2=O)c(OC)c1`, the growth was 83.1% (inactive).
`O=C1C=CC(=O)N1C1c2ccccc2-c2ccccc21`: the growth was 77.7% (inactive).
The same measure for `C=C1C(=O)O[C@H]2[C@H]1CC/C(COC(=O)/C=C\C(=O)NCc1ccc(Cn3c(=O)sn(CCI)c3=O)cc1)=C\CC[C@@]1(C)O[C@@H]21`: -34.7% (active); for `CCCCCCCCCCCCCC(=O)C(C)N` (stereo not given): 14.6% (inactive); for `Cn1c(COC(=O)NCCc2ccccn2)nc2c(N3CCOCC3)nc(Cl)nc21`: -36.9% (active).
The figure for `CCN(CC)Cc1cc(Nc2ccnc3cc(Cl)ccc23)cc(-c2ccc(Cl)cc2)c1O` is 51.3% (inactive); for `COC(=O)/C(CCC=C(C)C)=C1\[C@@H](OC(C)=O)C[C@@]2(C)[C@H]1C[C@@H](O)[C@H]1[C@@]3(C)CC[C@H](NCCO)[C@@H](C)[C@@H]3CC[C@@]12C` it is 96.4% (inactive); for `COC(=O)c1ccc2[nH]c(O)c(C(=Nc3ccc(N(C)C(=O)CN4CCN(C)CC4)cc3)c3ccc([N+](=O)[O-])cc3)c2c1` it is 11.6% (inactive).
As for `Cn1c(=O)c2[nH]c(CCCc3nc4c([nH]3)c(=O)n(C)c(=O)n4C)nc2n(C)c1=O`, the growth is 109% (inactive).
Regarding `COc1ccc(C(=O)c2cc3c(OC)c(OC)c(OC)cc3[nH]2)cc1`, the growth is 36.1% (inactive).
For the compound `O=C1c2ccccc2C(=O)c2cc(Cn3c[n+](Cc4ccc5ccccc5c4)c4ccccc43)ccc21`, the growth was -49.2% (active).
The same measure for `CS(=O)(=O)Nc1ccc(OCc2nnc(-c3ccc(Cl)cc3)o2)c(F)c1`: 115% (inactive); for `Cc1ccc2sc3c(NCCCN)nc4ccccc4c3c(=O)c2c1`: -27.1% (active).

Source of the values: PubChem BioAssay (NCI).
